SW480 rerep – A quantitative high throughput screen for small molecules that induce DNA re-replication in SW480 colon adenocarcinoma cells. SW480 DNA re-replication, Hoechst DNA content imaging, 48 h. Potency, µM (highest dose often 46.1 µM), actives largely listed as activators. actives 1.8% (n = 340,000); further: nearly all actives have a fitted effect of over 55% in size
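SW480 cells exposed to compounds for 48 hr at 37 C, 5% CO2, then Hoechst-stained 40 min. Nuclear DNA content imaged by fluorescence scanning (405 nm excitation, 500-530 nm emission); re-replication scored as increased high-intensity nuclei.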
KB-3-1 tox – qHTS assay for MDR1-selective chemotherapeutics: Primary screen using the parental adenocarcinoma cell KB-3-1; KB-3-1 viability, CellTiter-Glo ATP luminescence, 72 h; Potency, µM (top dose mostly 46.1 µM), usual class: cytotoxic; actives 1.4% (n = 400,000); further: nearly all actives have a fitted effect of over 60% in size
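Using CellTiter-Glo luminescence, growth of non-resistant KB-3-1 adenocarcinoma cells is assessed 72 h after pin-tool compound addition at 37 °C. Normalized responses across the concentration series yield fitted curves.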
MCF10A rerep – A quantitative high throughput screen for small molecules that induce DNA re-replication in MCF 10a normal breast cells; actives 2.9% (n = 350,000); AID 624296, 2012; Potency, µM (series often up to 46.1 µM), actives largely listed as activators; MCF 10A DNA re-replication, Hoechst nuclear intensity, 48 h; further: nearly all actives have a fitted effect of over 50% in size
PINK1 modulator – A Quantitative High throughput Screen to Identify Chemical Modulators of PINK1 Expression; PINK1 immunofluorescence, high-content cytometry, 24 h; Potency, µM (top dose mostly 76.6 µM), most hits filed as activators; actives 0.2% (n = 410,000); AID 624263, 2012; active means well fitted activation curve with a large enough effect; inconclusive means small, poorly fitted or top-dose-only effect; cell line not stated here; further: nearly all actives have a fitted effect of over 65% in size
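Compound titrations (5 concentrations, 24 h) on a stable cell line; DMSO and CCCP controls. Endpoint: fixed-cell PINK1 immunofluorescence with mitochondrial, cell and nuclear markers, scanned by microplate cytometer.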
KB-V1 cytotox – qHTS assay for MDR1-selective chemotherapeutics: Primary screen using the drug-selected MDR subline cells KB-V1; KB-V1 MDR cells viability, CellTiter-Glo, 72 h; Potency, µM (doses to about 46.1 µM), actives largely listed as cytotoxic; actives 3.4% (n = 400,000); AID 1347076, 2019; further: nearly all actives have a fitted effect of over 60% in size
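Cells of the MDR subline KB-V1 are plated, dosed with compound at multiple concentrations, and incubated 72 h at 37 degrees C; CellTiter-Glo is then added and luminescence read after 10 min.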
ALOX12 inh – Primary qHTS assay for inhibitors of human arachidonate 12S-lipoxygenase (ALOX12): Round 2. actives 1.1% (n = 580,000). purified 12hLO, xylenol orange hydroperoxide absorbance. Potency, µM (series often up to 108 µM), actives largely listed as inhibitors
Target sequence (P18054 whole entry, looked up): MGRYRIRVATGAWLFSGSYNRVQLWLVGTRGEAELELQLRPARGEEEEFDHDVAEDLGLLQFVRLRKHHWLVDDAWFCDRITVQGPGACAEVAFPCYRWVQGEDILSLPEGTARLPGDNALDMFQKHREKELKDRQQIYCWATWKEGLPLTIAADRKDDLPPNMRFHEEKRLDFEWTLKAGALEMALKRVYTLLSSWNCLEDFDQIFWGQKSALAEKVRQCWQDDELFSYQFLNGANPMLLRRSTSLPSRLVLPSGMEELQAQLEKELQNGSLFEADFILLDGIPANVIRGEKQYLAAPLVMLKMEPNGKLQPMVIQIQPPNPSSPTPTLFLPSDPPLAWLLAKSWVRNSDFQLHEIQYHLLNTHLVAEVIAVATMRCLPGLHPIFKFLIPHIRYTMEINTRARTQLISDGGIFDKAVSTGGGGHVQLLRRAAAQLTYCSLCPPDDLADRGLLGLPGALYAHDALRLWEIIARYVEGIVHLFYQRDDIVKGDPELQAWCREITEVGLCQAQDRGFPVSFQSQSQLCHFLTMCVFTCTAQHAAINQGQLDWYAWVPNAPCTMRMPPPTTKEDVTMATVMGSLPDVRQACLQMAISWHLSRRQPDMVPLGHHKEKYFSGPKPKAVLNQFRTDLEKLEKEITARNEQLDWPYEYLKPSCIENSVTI
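Purified human 12hLO at 150 nM in 25 mM Hepes, 0.01% Triton X-100, pH 7.0, preincubated 15 min at room temperature with compound. Reaction started with 40 uM arachidonic acid, 30 min at room temperature. Hydroperoxide measured by Fe-xylenol orange, 573/405 nm absorbance ratio.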
Numbers stand for hits. An excerpt weighted towards active compounds, which were near 5.8% of everything screened. Unless noted, the call rests on the fitted dose curve; in most records, active means well fitted curve in the direction sought with a large enough effect; inconclusive means small, poorly fitted or top-dose-only effect, or another doubt; inactive means no such curve, though single readings can be large; an effect the other way counts as inactive or inconclusive.

How did CC(NC(=O)/C=C/c1cccnc1)c1ccc(C(F)(F)F)cc1 (stereo unspecified) do in these assays?
ALOX12 inh: inactive

Results for Cc1ccc(-c2cc(C(=O)N3CCC(Cc4nncn4C(C)C)CC3)c3ccccc3n2)cc1C ?
ALOX12 inh: inactive

How did CCNc1nc(-c2ccc(Br)cc2)cs1 do in these assays?
ALOX12 inh: inactive

What do the screens show for `Cc1ccc(Nc2n[nH]c(=S)s2)c(C)c1`?
KB-3-1 tox: inactive; PINK1 modulator: inactive; KB-V1 cytotox: inactive; ALOX12 inh: 25µM

What do the screens show for `Cc1cc(NC(=O)c2ccccc2F)n(-c2nc3ccccc3[nH]2)n1`?
SW480 rerep: inactive; KB-3-1 tox: inconclusive; MCF10A rerep: inconclusive; PINK1 modulator: inactive; KB-V1 cytotox: 14.6µM; ALOX12 inh: inactive

Results for Cc1cnc(CNc2ncncc2-c2ccccc2C(F)(F)F)cn1 ?
PINK1 modulator: inactive; ALOX12 inh: 22µM

What do the screens show for `CO[C@@H]1CO[C@H]2[C@@H]1OC[C@@H]2NC(=S)Nc1ccc(Cl)cc1`?
ALOX12 inh: 79µM

Results for N#CC1=C(S)N(c2ccccc2)C(c2ccc(-c3cccc(Cl)c3)o2)NC1=O (stereo unspecified) ?
SW480 rerep: 23µM; KB-3-1 tox: inactive; MCF10A rerep: inconclusive; PINK1 modulator: inactive; KB-V1 cytotox: inactive; ALOX12 inh: inactive

How did CCNC(=S)N/N=C/c1cn(Cc2ccccc2F)c2ccccc12 do in these assays?
SW480 rerep: inactive; KB-3-1 tox: inactive; MCF10A rerep: inactive; PINK1 modulator: inactive; KB-V1 cytotox: inconclusive; ALOX12 inh: 39.8µM

How did COc1cccc(C(=O)Nc2nc3ccc(S(=O)(=O)N4CCCC4)cc3s2)c1 do in these assays?
KB-3-1 tox: 13µM; PINK1 modulator: inactive; KB-V1 cytotox: inconclusive; ALOX12 inh: inactive

What do the screens show for `Cc1ccc2cc(CN(Cc3ccco3)C(=O)C3CCCCC3)c(=O)[nH]c2c1C`?
SW480 rerep: inactive; KB-3-1 tox: inactive; MCF10A rerep: inactive; PINK1 modulator: inactive; KB-V1 cytotox: inactive; ALOX12 inh: inactive

How did Clc1ccc(CNC[C@H]2Cn3c(-c4cccc(Cl)c4)cnc3CO2)cc1 do in these assays?
ALOX12 inh: inactive

Results for COc1ccc(S(=O)(=O)n2oc(=O)cc2-c2ccccc2)cc1 ?
SW480 rerep: inactive; KB-3-1 tox: inactive; MCF10A rerep: inconclusive; PINK1 modulator: inactive; KB-V1 cytotox: inactive; ALOX12 inh: inconclusive

What do the screens show for `N#CC1=C(c2ccc(-c3ccccc3)cc2)COC1=O`?
SW480 rerep: inactive; KB-3-1 tox: inactive; MCF10A rerep: inconclusive; PINK1 modulator: inactive; KB-V1 cytotox: inactive; ALOX12 inh: 50.1µM

What do the screens show for `COc1ccc(NS(=O)(=O)c2ccc(NC(=O)c3ccc(N(C)S(C)(=O)=O)cc3)cc2)c(OC)c1`?
SW480 rerep: inactive; KB-3-1 tox: 4.61µM; MCF10A rerep: inactive; PINK1 modulator: inconclusive; KB-V1 cytotox: inactive; ALOX12 inh: inactive

How did CNC(=O)c1cc2c(=O)n3cc(C)ccc3nc2n(C(C)C)c1=N do in these assays?
SW480 rerep: inconclusive; KB-3-1 tox: inactive; MCF10A rerep: 7.1µM; PINK1 modulator: inactive; KB-V1 cytotox: inactive; ALOX12 inh: inactive

Results for O=C(c1ccc(Cl)cc1)N1CCN(c2ccc([N+](=O)[O-])c(NCc3cccnc3)c2)CC1 ?
SW480 rerep: inactive; KB-3-1 tox: inactive; MCF10A rerep: inactive; PINK1 modulator: inactive; KB-V1 cytotox: 21µM; ALOX12 inh: inactive

What do the screens show for `Cc1ccccc1NCc1ccc([N+](=O)[O-])s1`?
SW480 rerep: inconclusive; KB-3-1 tox: inconclusive; MCF10A rerep: 4.61µM; PINK1 modulator: inactive; KB-V1 cytotox: inactive; ALOX12 inh: inactive

Results for COc1cccc(C2=Cc3ccc(F)cc3C(CC(C)=O)N2c2ccc(C#CC3(O)CCCCC3)cc2)c1 (stereo unspecified) ?
KB-3-1 tox: inconclusive; PINK1 modulator: inactive; KB-V1 cytotox: inconclusive; ALOX12 inh: 16µM

How did O=C(CSc1nc2ccccc2c(=O)[nH]1)Nc1ccccc1 do in these assays?
ALOX12 inh: inactive

Results for Cc1ccc(C(=O)N2CCSCC2)s1 ?
ALOX12 inh: inactive

How did CS(=O)(=O)N(CC(=O)NC1CCCCC1)Cc1ccc(Cl)cc1 do in these assays?
SW480 rerep: inactive; KB-3-1 tox: inactive; MCF10A rerep: inactive; PINK1 modulator: inactive; KB-V1 cytotox: inactive; ALOX12 inh: inactive

Results for COc1ccc(-c2csc(NC(=O)c3ccccc3F)n2)cc1 ?
SW480 rerep: inactive; KB-3-1 tox: inactive; MCF10A rerep: inactive; PINK1 modulator: inactive; KB-V1 cytotox: inactive; ALOX12 inh: inactive

What do the screens show for `C[N+]1(Cc2cccc(F)c2)CCN(/C=C/C(=O)C(F)(F)F)CC1`?
ALOX12 inh: inactive

How did Cn1c(=O)c(C(=O)NNC(=O)c2ccc(Br)cc2)c(O)c2ccccc21 do in these assays?
SW480 rerep: inactive; KB-3-1 tox: 26µM; MCF10A rerep: 23µM; PINK1 modulator: inconclusive; KB-V1 cytotox: inconclusive; ALOX12 inh: inactive

How did CCCC(=O)Nc1cccc(NC(=O)c2ccc3c(c2)OCCO3)c1 do in these assays?
SW480 rerep: inconclusive; KB-3-1 tox: inactive; MCF10A rerep: inconclusive; PINK1 modulator: inactive; KB-V1 cytotox: inactive; ALOX12 inh: inactive

Results for O=C(COc1cccnc1[N+](=O)[O-])c1ccc(Cl)s1 ?
SW480 rerep: inactive; KB-3-1 tox: inactive; MCF10A rerep: inconclusive; PINK1 modulator: inactive; KB-V1 cytotox: inactive; ALOX12 inh: 40µM

How did CCOc1ccccc1NS(=O)(=O)c1c(C)cc(C)cc1C do in these assays?
ALOX12 inh: inactive

What do the screens show for `Cc1cccn2c(=O)c(/C=C(\C#N)C(=O)NC3CCS(=O)(=O)C3)c(Oc3ccc(F)cc3)nc12` (stereo unspecified)?
SW480 rerep: inconclusive; KB-3-1 tox: inconclusive; MCF10A rerep: inconclusive; PINK1 modulator: inactive; KB-V1 cytotox: inactive; ALOX12 inh: inconclusive

What do the screens show for `Cc1ccc(/C=N/O)o1`?
ALOX12 inh: inactive

Source: PubChem BioAssay (National Center for Advancing Translational Sciences (NCATS))
